Assay results published in PubChem BioAssay (NCATS).
Results filed as inconclusive are left out. Entries that show only a call come without a potency. The source made the active and inactive calls. Calls follow the shape of the dose curve; as a rule, active = well fitted curve in the direction sought with a large enough effect; inconclusive = small, poorly fitted or top-dose-only effect, or another doubt; inactive = no such curve, though single readings can be large; an effect the other way counts as inactive or inconclusive.

How the values were obtained:
[1] = target: Aldehyde dehydrogenase, mitochondrial (Homo sapiens) (UniProt P05091); test: qHTS for Inhibitors of the Aldehyde Dehydrogenase Family (ALDH2) Primary screen (AID 2061308); settings: ALDH2 enzyme inhibition qHTS, 1536-well; series mostly up to 56 µM; also: nearly all actives have a fitted effect of over 55% in size
[2] = target: Retinaldehyde dehydrogenase 3 (Homo sapiens) (UniProt P47895); test: qHTS for Inhibitors of the Aldehyde Dehydrogenase Family (ALDH1A3) Primary screen (AID 2061315); settings: ALDH inhibition qHTS; series mostly up to 56 µM

Row | Structure (SMILES) | Potency [1] | Potency [2]
1 | CC(=O)c1cccc(NC(=O)c2cnn3c(C)cc(C)nc23)c1 | inactive | inactive
2 | C=C1C[C@]23C[C@@]1(O)CC[C@H]2[C@@]12C=C[C@H](O)[C@@](C)(C(=O)O1)[C@H]2[C@@H]3C(=O)O | inactive | inactive
3 | CCCn1c(C)nc2c(NCCOC)nc(C)nc21 | inactive | inactive
4 | COc1cccc(C2c3c(ncn(-c4ccc5c(c4)OCO5)c3=N)Oc3ccc4ccccc4c32)c1 (stereo unspecified) | inactive | inactive
5 | Cc1ccnc(NC(=S)N2CCN(c3cccc(N(C)C)c3)CC2)c1 | inactive | inactive
6 | O=C(NC1CCCc2c1cnn2-c1ccc(F)cc1F)c1cccc(=O)[nH]1 (stereo unspecified) | inactive | inactive
7 | COC(=O)c1cc(F)c(S(=O)(=O)N2CCN(S(=O)(=O)c3ccc4c(c3)OCCO4)CC2)cc1F | inactive | inactive
8 | O=C(O)c1ccc(O)c2ncccc12 | inactive | inactive
9 | CNc1oc(-c2cccc(Cl)c2Cl)nc1C#N | inactive | inactive
10 | CC(C)(C)OC(=O)Cc1nnc(-c2cc3ccccc3[nH]2)s1 | inactive | inactive
11 | CC(C)(C)OC(=O)n1c2ccsc2c2cnn(Cc3ccccc3F)c(=O)c21 | inactive | inactive
12 | FC(F)(F)c1cc(-c2ccc(CNc3nc(-c4ccccc4C(F)(F)F)nc4ccccc34)cc2)cc(C(F)(F)F)c1 | inactive | inactive
13 | Cn1nnnc1Sc1ncnc2scc(-c3ccc(C(=O)OC(C)(C)C)cc3)c12 | inactive | inactive
14 | CC1=CCC(O)C2(C)CCC3C(C)C(=O)OC3C12 (stereo unspecified) | inactive | inactive
15 | Nc1nc(NCC2CCC(CNS(=O)(=O)c3cccc4ccccc34)CC2)nc2ccccc12 (stereo unspecified) | inactive | inactive
16 | O=C1CCc2cc(S(=O)(=O)Nc3cccc(Oc4ccccc4)c3)ccc2N1 | inactive | inactive
17 | O=C(Nc1ccc2c(c1)OCCO2)c1ccc(-c2nc3ccccc3[nH]2)cc1 | inactive | inactive

Row | Structure (SMILES) | Potency [1] | Potency [2]
18 | O=[S+]([O-])(c1c(F)cccc1F)N1CCN([S+](=O)([O-])c2cccc3nonc23)CC1 | inactive | inactive
19 | CCCCNc1nc(C)nc2c1nc(-c1ccccc1)n2C(C)CCCN(CC)CC (stereo unspecified) | inactive | inactive
20 | FC(F)(F)c1ccccc1-c1nc(NCc2cccc3ccccc23)c2ccccc2n1 | inactive | inactive
21 | Cc1ccnc(NC(=S)N2CCC(Nc3cccc(C(F)(F)F)c3)CC2)c1 | inactive | inactive
22 | CC(C)(C)OC(=O)NCCOCCOCCOc1cccc(-n2ncc3c2CCCC3NC(=O)c2ccccn2)c1 (stereo unspecified) | inactive | inactive
23 | Cc1nc(NCc2ccccc2)c2nc(-c3ccccc3)n(CC3CCN(C)CC3)c2n1 | inactive | inactive
24 | c1ccc(CNCc2nnc(-c3cc4ccccc4[nH]3)s2)cc1 | inactive | inactive
25 | COc1cc(OC)cc(-c2nnc3n2N=C(c2ccccc2OC)CS3)c1 | inactive | inactive
26 | CCOC(=O)C1CCN(C(=O)CNC(=O)Nc2ccccc2Cl)CC1 | inactive | inactive
27 | N/C(=N\c1nnc(-c2ccncc2)s1)Nc1ccc(F)c(C(F)(F)F)c1 | inactive | inactive
28 | COc1ccc(C2=Nn3c(nnc3-c3ccc(OC)cc3OC)SC2)c(OC)c1 | inactive | inactive
29 | Cc1ccc(OCCn2c(CCNC(=O)Cc3ccc(F)cc3F)nc3ccccc32)cc1 | inactive | inactive
30 | Fc1cc(Nc2nc(-c3ccncc3)nc3ccccc23)ccc1-c1cccc(C(F)(F)F)c1 | inactive | inactive
31 | Cc1cc(C)nc(NC(=S)N2CCN(c3nccc(C(F)(F)F)n3)CC2)c1 | inactive | inactive
32 | Oc1cc(-c2ccncc2)cc2cccnc12 | inactive | inactive
33 | COc1cccc(Cn2ncc3c4sc(C)cc4n(C)c3c2=O)c1 | inactive | inactive
